The text below walks through data of the supplement of paper PMC9262897, “Low-cost anti-mycobacterial drug discovery using engineered E. coli” (Nature Communications, 2022).

Structures can show the parent of a compound that is named as a salt. ± gives the standard deviation of the averaged measurements.

The assay deals with E. coli TESEC Alr+ wild-type control. Briefly: growth (OD600 after 10 h); higher = more growth (less inhibition). The note with it: compound 0.1 mM; raw OD600 reference: median of DMSO wells 0.49, cell-free background 0.052. The protocol:
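TESEC Mtb Alr E. coli (ΔaraC ΔtolC ΔentC Δalr ΔdadX, arabinose-inducible Mtb Alr) or the Alr+ wild-type control strain, grown in defined M9-fructose medium without D-alanine in 96-well plates with Prestwick library compounds at 0.1 mM and 1% DMSO. Low Alr induction is 0.1 µM arabinose and high induction is 10 mM arabinose.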
In the case of `CCN(CC)C(=O)c1ccc(O)c(OC)c1` [Ethamivan], the growth amounted to 0.543 ± 0.12.

Take `CS(=O)(=O)c1ccc(C2=C(c3ccccc3)C(=O)OC2)cc1` [Rofecoxib]: the growth was 0.455 ± 0.041.

With `O=C(O)[C@H]1/C(=C/CO)O[C@@H]2CC(=O)N21` [Clavulanate potassium salt], the growth was determined as 0.04737 ± 0.00042.

`CCN(CC)CCCC(C)Nc1ccnc2cc(Cl)ccc12` (stereo not given) [Chloroquine diphosphate] displayed a growth of 0.549 ± 0.065.

Regarding `C(=C\c1ccccc1)/CN1CCN(C(c2ccccc2)c2ccccc2)CC1` [Cinnarizine], the growth was found to be 0.539 ± 0.055.

`CC(=O)OCC(=O)NCCCOc1cccc(CN2CCCCC2)c1` [Roxatidine Acetate HCl] had a growth of 0.673 ± 0.062.

Compound `Cc1cc(N)c2ccccc2[n+]1CCCCCCCCCC[n+]1c(C)cc(N)c2ccccc21` [Dequalinium dichloride] yielded a growth of 0.0513 ± 0.0018.

With `O=C(CCNNC(=O)c1ccncc1)NCc1ccccc1` [Nialamide], the growth was found to be 0.516 ± 0.07.

Compound `COC(=O)C1=C(C)NC(C)=C(C(=O)OC2CCCN(Cc3ccccc3)C2)C1c1cccc([N+](=O)[O-])c1` (stereo not given) [Benidipine hydrochloride] yielded a growth of 0.295 ± 0.015.

On to `OCCN1C[C@H](O)[C@@H](O)[C@H](O)[C@H]1CO` [Miglitol], for which the growth came out at 0.583 ± 0.098.

`CCOC(=O)OC(C)OC(=O)[C@@H]1N2C(=O)[C@@H](NC(=O)[C@H](N)c3ccccc3)[C@H]2SC1(C)C` (stereo not given in full) [Bacampicillin hydrochloride] gave a growth of 0.611 ± 0.013.

With `NS(=O)(=O)c1cc(C(=O)O)c(NCc2ccco2)cc1Cl` [Furosemide], the growth is 0.613 ± 0.019.

On to `CCn1nc(C(=O)O)c(=O)c2cc3c(cc21)OCO3` [Cinoxacin], for which the growth came to 0.0852 ± 0.0034.

In turn, `C=CCOc1ccccc1OCC(O)CNC(C)C` (stereo not given) [Oxprenolol hydrochloride] gave a growth of 0.554 ± 0.095.

In the case of `COCCCOc1ccnc(C[S+]([O-])c2nc3ccccc3[nH]2)c1C` (stereo not given) [Rabeprazole Sodium salt], the growth stood at 0.375 ± 0.0068.

The compound `NC(=O)OCC(O)COc1ccc(Cl)cc1` (stereo not given) [Chlorphensin carbamate] gave a growth of 0.523 ± 0.01.

`C=CC(N)CCC(=O)O` (stereo not given) [Vigabatrin] yielded a growth of 0.586 ± 0.13.

`CC(C(=O)O)c1ccc(C(=O)c2cccs2)cc1` (stereo not given) [Suprofen] gave a growth of 0.605 ± 0.029.

Turning to `Cc1c(C)c2c(c(C)c1O)CCC(C)(COc1ccc(CC3SC(=O)NC3=O)cc1)O2` (stereo not given) [Troglitazone], the growth is 0.445 ± 0.029.

`c1ccc(CN(CC2=NCCN2)c2ccccc2)cc1` [Antazoline hydrochloride] registered a growth of 0.5 ± 0.083.

Compound `Nc1ncnc2c1ncn2[C@@H]1O[C@H](CO)[C@@H](O)[C@@H]1O` [Vidarabine] registered a growth of 0.535 ± 0.069.

`CC(=O)S[C@@H]1CC2=CC(=O)CC[C@]2(C)[C@H]2CC[C@@]3(C)[C@@H](CC[C@@]34CCC(=O)O4)[C@H]12` [Spironolactone] displayed a growth of 0.331 ± 0.022.

`CNC(=O)c1c(I)c(C(=O)NCC(=O)Nc2c(I)c(C(=O)O)c(I)c(C(=O)NCCO)c2I)c(I)c(N(C)C(C)=O)c1I` [Ioxaglic acid]: the growth came to 0.606 ± 0.023.

In turn, `Cc1cccc(C)c1NC(=O)C1CCCCN1C` (stereo not given) [Mepivacaine hydrochloride] gave a growth of 0.46 ± 0.038.

In turn, `CCOC(=O)[C@H](CCc1ccccc1)N[C@H]1CCc2ccccc2N(CC(=O)O)C1=O` [Benazepril HCl] showed a growth of 0.559 ± 0.042.

`CC[C@H]1OC(=O)[C@H](C)[C@@H](O[C@H]2C[C@@](C)(OC)[C@@H](O)[C@H](C)O2)[C@H](C)[C@@H](O[C@@H]2O[C@H](C)C[C@H](N(C)C)[C@H]2O)[C@](C)(O)C[C@@H](C)[C@@H]2N[C@@H](COCCOC)O[C@H]([C@H]2C)[C@]1(C)O` [Dirithromycin] showed a growth of 0.0524 ± 0.00093.

Regarding `O=C1c2cccc(O)c2C(=O)c2c(O)cccc21` [1,8-Dihydroxyanthraquinone], the growth worked out at 0.383 ± 0.011.

In the case of `NC(=O)NC1NC(=O)NC1=O` (stereo not given) [Allantoin], the growth turned out to be 0.438 ± 0.049.

The compound `C1CCC(C(CC2CCCCN2)C2CCCCC2)CC1` (stereo not given) [Perhexiline maleate] came in with a growth of 0.0486 ± 0.00055.

`CC1(C)OC(=O)NC1=O` [Dimethadione] displayed a growth of 0.526 ± 0.075.

`O=S(=O)(O)c1cc(O)ccc1O` [Ethamsylate] registered a growth of 0.525 ± 0.079.

In the case of `O=c1oc2ccccc2c(O)c1Cc1c(O)c2ccccc2oc1=O` [Dicumarol], the growth was determined as 0.191 ± 0.025.

For `COc1ccc(/C=C/C(=O)Nc2ccccc2C(=O)O)cc1OC` [Tranilast], the growth is 0.452 ± 0.0089.

In turn, `CCCNC(C)C(=O)Nc1c(C)csc1C(=O)OC` (stereo not given) [Articaine hydrochloride] yielded a growth of 0.47 ± 0.023.

Regarding `CS(=O)(=O)c1ccc([C@@H](O)[C@@H](CF)NC(=O)C(Cl)Cl)cc1` [Florfenicol], the growth was 0.05113 ± 0.00023.

In turn, `Nc1nc(=O)[nH]cc1F` [Flucytosine] registered a growth of 0.57 ± 0.021.

`CN1CCN(CCCN2c3ccccc3Sc3ccc(C(F)(F)F)cc32)CC1` [Trifluoperazine dihydrochloride] displayed a growth of 0.04767 ± 0.00035.

Consider `CCCc1nc2c(C)cc(-c3nc4ccccc4n3C)cc2n1Cc1ccc(-c2ccccc2C(=O)O)cc1` [Telmisartan], for which the growth was 0.505 ± 0.043.

The compound `CN1C(C(=O)Nc2ccccn2)=C(O)c2ccccc2S1(=O)=O` [Piroxicam] yielded a growth of 0.4032 ± 0.0031.

With `CN(C)CCn1nnnc1SCC1=C(C(=O)O)N2C(=O)[C@@H](NC(=O)Cc3csc(N)n3)[C@H]2SC1` [Cefotiam hydrochloride], the growth was 0.166 ± 0.096.
